# Screens deposited in PubChem BioAssay by The Scripps Research Institute Molecular Screening Center.
# Shown are actives, neighbours in structure and some others; about 3.4% of the full set was active somewhere.
# PAFAH1B2 FP inh = inhibitors of human PAFAH1B2. inhibition, % at 3.39 µM. P68402. 340,000 compounds, 1.2% hits. AID 492953. recombinant PAFAH1B2, FP-rhodamine activity probe, fluorescence polarization;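 active = inhibition above the mean of all tested compounds plus 3 SD, cut at about 24% in these data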
# Target sequence (P68402 whole entry, looked up): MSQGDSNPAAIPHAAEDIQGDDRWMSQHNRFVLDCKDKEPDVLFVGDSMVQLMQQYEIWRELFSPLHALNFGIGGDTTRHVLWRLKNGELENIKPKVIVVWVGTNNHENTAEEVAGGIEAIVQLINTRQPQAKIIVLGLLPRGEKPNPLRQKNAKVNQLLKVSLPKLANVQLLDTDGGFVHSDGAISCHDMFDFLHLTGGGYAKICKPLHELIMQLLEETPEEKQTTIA
# pPAFAH inh = pPAFAH (human) enzyme inhibition; Q13093; recombinant pPAFAH, FP-rhodamine probe fluorescence polarization; inhibition, % at 3.39 µM; 330,000 compounds, 1.5% hits; AID 463082;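 active = inhibition above the mean inhibition across the screen plus 3 SD, cut at about 25% in these data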;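 note: inhibitors block binding of the rhodamine activity-based probe so polarization drops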
# PAFAH2 FP inh = inhibitors of human PAFAH2; Q99487; recombinant PAFAH2, FP-rhodamine activity probe, fluorescence polarization; inhibition, % at 3.39 µM; 340,000 compounds, 0.99% hits; AID 492956;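 active = inhibition above the mean over all tested compounds plus 3 SD, cut at about 30% in these data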;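 note: inhibitors block probe labeling of enzyme so polarization drops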
# PAFAH1B3 FP inh = blocks human PAF acetylhydrolase 1B catalytic subunit 3; Q15102; inhibition, % at 3.39 µM; recombinant PAFAH1B3, FP-rhodamine probe, fluorescence polarization; 340,000 compounds, 0.28% hits;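 active = inhibition above the screen-wide average of all tested compounds plus 3 SD, cut at about 25% in these data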
# Target sequence (Q15102 whole entry, looked up): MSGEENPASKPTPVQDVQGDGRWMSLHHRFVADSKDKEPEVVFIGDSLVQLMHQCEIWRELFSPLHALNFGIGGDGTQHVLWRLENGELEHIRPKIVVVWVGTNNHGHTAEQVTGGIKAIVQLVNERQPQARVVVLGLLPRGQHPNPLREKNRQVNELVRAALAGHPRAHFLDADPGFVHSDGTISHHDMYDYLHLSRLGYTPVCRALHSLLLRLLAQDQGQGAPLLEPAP
# PP1 counter = counter-screen for PP5 inhibitors: inhibitors of human PP1-alpha | inhibition, % at 6.7 µM | 320,000 compounds, 0.9% hits | purified PP1alpha, OMFP fluorescence | AID 2235 | P62136;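 active = inhibition above the mean inhibition of all tested compounds plus 3 SD, computed separately for each screening campaign, cut at about 15% in these data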
# PP5 primary = PP5 (human) phosphatase inhibition; P53041; purified PP5c, OMFP substrate fluorescence; inhibition, % at 6.7 µM; 320,000 compounds, 0.18% hits; AID 1987;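 active = inhibition above the campaign's mean inhibition across all tested compounds plus 3 SD, cut at about 9.5% in these data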
# pPAFAH confirm = pPAFAH (human) inhibition, confirmed. shares compounds with pPAFAH inh. recombinant pPAFAH, FP-Rh probe fluorescence polarization. inhibition, % at 3.39 µM. 2,300 compounds, 72% hits. AID 463230;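 active = mean inhibition of the triplicate above the hit cutoff set for the earlier primary screen, cut at about 25% in these data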
# Hits are given with their value; . = inactive; / = no result given.
SMILES,PAFAH1B2 FP inh,pPAFAH inh,PAFAH2 FP inh,PAFAH1B3 FP inh,PP1 counter,PP5 primary,pPAFAH confirm
O=C(Oc1ccc(-c2ccccc2)cc1)N1CCOCC1,.,94,32,.,.,.,98
CCOC(=O)C1Nc2ccc(OC(F)(F)F)cc2C2C=CCC12 (stereo unspecified),.,.,.,.,.,.,/
CCOC(=O)c1c(C)[nH]c(N=Nc2cc(C(=O)O)cc(C(=O)O)c2)c1C,.,35,.,.,.,.,.
CCCN1CCN(CCCNC(=O)C(CC)n2nc(C)n3c(cc4occc43)c2=O)CC1 (stereo unspecified),.,.,.,.,.,.,/
O=C(O)c1ccc(-n2cccc2/C=N\NC(=O)c2cc3cc(Br)ccc3o2)cc1,.,48,.,.,.,.,25
O=C(NCc1ccc(F)cc1)C1CCCN(S(=O)(=O)c2ccc(Br)s2)C1 (stereo unspecified),.,.,.,.,.,.,/
Cc1ccc(-c2csc(NS(=O)(=O)c3cccc(F)c3)n2)o1,.,47,37,.,/,/,72
O=C(O)CSc1cc(C(=O)c2cc(F)ccc2O)cn2c(=O)c3c(-c4ccccc4)csc3nc12,.,53,.,.,17,.,65
CCCOc1ccc(/C=N/Nc2ccccc2[N+](=O)[O-])c(O)c1,.,.,.,.,.,.,/
Cc1cc(Br)ccc1NC(=O)CN(C)C(=O)COc1cccc2c1OC(C)(C)C2,.,.,.,.,.,.,/
O=C(Nc1ccc(N2CCN(Cc3ccccc3)CC2)cc1)c1ccccc1[N+](=O)[O-],.,.,.,.,.,.,/
CCOc1ccc(S(=O)(=O)N2CCC(C(=O)NC3CC3)CC2)cc1Cl,.,.,.,.,.,.,/
CNc1nc(-c2ccccc2)nc(-c2ccc(OC)cc2)c1C#N,.,.,.,.,.,.,/
COc1cc(NC(c2ccccc2)c2ccccc2)cc(OC)c1OC,.,44,.,.,.,.,43
O=C(COC(=O)c1ccccn1)Nc1cccc(Cl)c1,.,.,.,.,.,.,/
O=C1CC(Nc2ccc(N3CCOCC3)cc2)C(=O)N1c1cccc(C(F)(F)F)c1 (stereo unspecified),.,46,.,.,.,.,.
CC(=O)CC(c1ccccc1)S(=O)(=O)c1ccc([N+](=O)[O-])cc1 (stereo unspecified),.,.,.,.,.,.,/
CC1=C(C(=O)OCCCBr)C(c2ccc3c(c2)OCO3)NC(=O)N1 (stereo unspecified),.,43,.,.,.,.,.
O=C(COc1ccc(Cl)cc1Cl)N1CCN(C(=O)c2ccco2)CC1,.,.,.,.,.,.,/
O=C1C2C3CCC(CC3)C2C(=O)N1c1ccccc1 (stereo unspecified),.,.,.,.,.,.,/
CCOC(=O)/C(C#N)=C/Nc1ccccc1NS(=O)(=O)c1cccc(C(C)=O)c1,.,35,.,.,.,.,.
CCOC(=O)Cc1cc(=O)n2[nH]c(-c3ccc(Cl)cc3)cc2n1,.,35,.,.,16,.,.
CCOc1ccc(NS(=O)(=O)c2cccc(C(=O)N3CCN(C/C=C/c4ccccc4)CC3)c2)cc1,.,/,.,.,/,/,/
CCOC(=O)C1(Cc2ccccc2C)CCCN(C(=O)c2ccoc2)C1 (stereo unspecified),.,.,.,.,.,.,/
CCOc1ccc(C2OC34CCCCC3C(C#N)(C#N)C2(C#N)C(=N)O4)cc1OC (stereo unspecified),37,42,46,43,.,.,.
SMILES,PAFAH1B2 FP inh,pPAFAH inh,PAFAH2 FP inh,PAFAH1B3 FP inh,PP1 counter,PP5 primary,pPAFAH confirm
COc1ccc([N+](=O)[O-])cc1NC(=O)COC(=O)C=C(C)C,.,.,.,.,.,.,/
CC1=CC(C)(C)NC(=S)N1c1ccccc1C,.,.,.,.,.,.,/
COc1cccc(N2C(=O)CC(Nc3ccc(N4CCOCC4)cc3)C2=O)c1 (stereo unspecified),.,39,33,.,.,.,.
CCOCCn1c(=O)c2c(nc3n2CC(C)CN3Cc2ccccc2)n(C)c1=O (stereo unspecified),.,.,.,.,.,.,/
CCn1c(C)c(CS(=O)(=O)c2ccccc2)[nH]c1=O,.,.,.,.,.,.,/
CC(NC(=S)Nc1cccc(F)c1)C(c1cccs1)N1CCOCC1 (stereo unspecified),.,47,.,.,.,.,.
COc1ccc(-c2nc(-c3ccccc3)[nH]c(=O)c2C#N)cc1,.,52,.,.,.,.,.
N#CC1=C(N)N2C(=C(C#N)C1c1ccc(Br)cc1)Nc1ccccc12 (stereo unspecified),/,63,/,/,.,.,71
O=C(NC(=S)NNC(=O)c1cc2ccccc2cc1O)c1ccco1,.,39,.,.,.,.,37
CC(C)(C)OC(=O)N1CCN(c2ccc([N+](=O)[O-])cc2)CC1,.,.,.,.,.,.,/
Cc1ccc(NC(=O)c2cc3c(=O)oc4ccc(C)cc4c3s2)nc1,/,66,/,/,.,.,.
CCn1c(=O)c(C(=O)CN(C)CC(=O)Nc2cccc(F)c2)c(N)n(Cc2ccccc2)c1=O,.,.,.,.,/,/,/
O=[N+]([O-])c1cccc(COc2cccc(CN3CCCCC3)c2)c1,.,/,.,.,/,/,/
O=C(CSc1ccc(-c2ccco2)nn1)c1cccc([N+](=O)[O-])c1,.,38,.,.,.,.,.
Cc1ccc(C)n1Cc1ccc(C(=O)O)cc1,.,47,.,.,18,.,62
Nc1ccc(N2CCN(C(=O)c3ccco3)CC2)cc1,.,37,.,.,.,.,.
O=C(Oc1ccc(Oc2ccccc2)cc1)N1CCC(O)CC1,.,94,.,.,.,.,92
CCc1ccc(C2C(C#N)=C(N)Oc3cc(N)ccc32)cc1 (stereo unspecified),.,59,.,.,.,.,.
O=C(N/N=C1/CCSC1)c1cc(Br)ccc1O,.,37,.,.,.,.,.
O=C(/C=C/c1ccco1)NC(=S)Nc1ccccc1,.,.,.,.,.,.,/
CCn1ccnc1CNC(=O)c1ccc2oc(C(C)C)nc2c1,.,.,.,.,.,.,/
NC(=O)c1ccc(NC(=O)CCC(=O)c2cccs2)cc1,.,.,.,.,.,.,/
CC1Oc2cc3oc4c(O)c(O)ccc4c(=O)c3c(O)c2C1(C)C (stereo unspecified),.,75,32,.,.,.,83
Nc1cc(-c2nn[nH]n2)ccc1F,.,43,.,.,.,.,.
CCCc1cc(=O)n2[nH]c(-c3ccc(Cl)cc3)cc2n1,.,.,.,.,.,.,/
COc1ccc(C(=O)C(C)OC(=O)CCN2C(=O)C3CC=CCC3C2=O)cc1 (stereo unspecified),.,.,.,.,.,.,/
Cc1ccc(OCCn2c(NC(=O)c3ccco3)nc3ccccc32)cc1,.,.,.,.,.,.,/
